From PubChem BioAssay AID489025 (Southern Research Specialized Biocontainment Screening …, 2010)
Among all 2,300 compounds or so, about 790 (34%) were called active. How the calls were made is not given here. The list shows a part of the results. Where a call stands in place of a potency, no number is given. Potency and affinity values are given separately.

Assay: THP-1 cell cytotoxicity, dose response, cytotoxicity control for non-replicating M. tuberculosis project (AID 489025)
Conditions: THP-1 cell viability; series mostly up to 40 µM

SMILES | outcome
Fc1ccc(-c2nnc(CSc3nnc(-c4cccs4)o3)o2)cc1 | inactive
Fc1ccc(-c2nnc(-c3ccc(F)cc3)o2)cc1 | inactive
Cc1ccc(-c2nnc(-c3cccs3)o2)cc1 | inactive
COc1cccc(OCc2nnc(-c3cccs3)o2)c1 | inactive
O=C1N=c2ccccc2=C1c1c(O)n(-c2cccc(F)c2)[nH]c1=O | inactive
CCCn1nnnc1NCc1ccc(C(C)C)cc1 | inactive
Cc1ccnc(-n2c(C)cc(/C=C3\C(=O)NC(=S)N(C)C3=O)c2C)c1 | inactive
CCn1c(O)c(C(=O)CC2NCCc3ccccc32)c(=O)n(CC)c1=S (stereo unspecified) | inactive
Cc1cc(C)c2c(=O)n(CC(=O)Nc3cccc(Cl)c3C)sc2n1 | inactive
CCOc1ccc(NC(=O)CCc2ccc(C)o2)cc1 | inactive
COC(=O)c1ccc(COC(=O)CCS(=O)(=O)c2ccc(C)cc2)cc1 | inactive
Cc1ccc(OC(=O)CCS(=O)(=O)c2ccc(C)cc2)cc1 | inactive
COc1ccc(-c2cc(O)cc(O)c2)cc1 | inactive
COc1ccc(OCCOC(=O)CCS(=O)(=O)c2ccc(C)cc2)cc1 | inactive
COC(=O)COc1ccc(-c2ccccc2)cc1C=O | inactive
COc1ccc(-c2cc(=O)oc(-c3cccc(C)c3)n2)cc1 | inactive
COC(=O)COc1ccc2c(=O)c(-c3ccccc3)coc2c1 | inactive
Cc1cc(Br)ccc1OCC(=O)NNC(=O)C(=O)Nc1ccccc1 | inactive
O=C1CCCC(O)=C1C=Nc1ccc2c(c1)oc1ccccc12 | inactive
C(#CCN1CCOCC1)COCc1ccccc1 | inactive
CC(CCc1ccccc1)NC(=O)COC(=O)c1cccs1 (stereo unspecified) | inactive
Cc1nc2scc(-c3ccccc3)c2c(=O)o1 | inactive
CCN(CC)c1ccc(NC2CC(=O)N(CCc3ccc(OC)cc3)C2=O)cc1 (stereo unspecified) | inactive
O=C(OCc1nnc(-c2ccccc2)o1)c1ccc(Br)o1 | inactive
CCCOC(=O)c1ccc(NC(=O)C2C3C=CC(O3)C2C(=O)O)cc1 (stereo unspecified) | inactive

SMILES | outcome
C=CCNc1nc(C(=O)OCC(=O)c2cccc(Br)c2)cs1 | inactive
Fc1cccc2sc(N3CCCC3)nc12 | inactive
Cc1ccc(NC(=S)C2=C(O)c3sccc3N(C)S2(=O)=O)cc1 | inactive
Cc1ccc(C(=O)N/N=C/C=C/c2ccccc2)cc1 | inactive
O=C(CCNc1ccc(Cl)c(C(F)(F)F)c1)c1ccco1 | inactive
C/C(=N\NC(=O)c1ccccc1)c1nc2ccccc2n1C | inactive
O=C(NCCSc1ccccc1)c1ccc(Br)cc1 | inactive
COc1ccc(NC(=O)c2nc3ccccc3s2)cc1 | inactive
CCOC(=O)CNc1ccc(C(=O)OCC)cc1[N+](=O)[O-] | inactive
CN(C)c1ccc(NC(=O)COC(=O)c2cc(Cl)ccc2[N+](=O)[O-])cc1 | inactive
CC(C)=CCN1CCN(Cc2cn(C(C)C)c3ccccc23)CC1CCO (stereo unspecified) | inactive
COc1cccc2cc(-c3nc4ccccc4[nH]3)c(=O)oc12 | inactive
CSc1nc(=S)cc(C)[nH]1 | inactive
CC(NC(=O)c1cc([N+](=O)[O-])cc([N+](=O)[O-])c1)c1ccc(-n2ccnc2)cc1 (stereo unspecified) | inactive
COc1cccc(NC(=O)c2cnc(SC)nc2)c1 | inactive
COc1ccccc1NC(=O)c1cnc(SC)nc1 | inactive
Cc1ccc(S(=O)(=O)NCc2ccc(C(=O)NCCCN3CCC(Cc4ccccc4)CC3)cc2)cc1 | inactive
Nc1c(Cl)cc(Cl)cc1C(=O)OCC(=O)N1CCCC1 | inactive
COc1ccccc1-c1nnc(-c2ccc(C)cc2)o1 | inactive
COc1ccccc1-c1cc(SC)c(C#N)c(=O)o1 | inactive
CC(=O)c1ccc(OCC(=O)Nc2ccc3c(c2)CCC3)cc1 | inactive
Cc1nnc(N/N=C/c2ccc(-c3ccc(Br)cc3)o2)n1N | inactive
CC(=O)N(c1nnc(-c2ccc(C)cc2)s1)C1CCCC1 | inactive
CC1=NN(C(=O)CCCc2ccccc2)C(O)(C(F)(F)F)C1 (stereo unspecified) | inactive
O=C(c1ccccc1[N+](=O)[O-])N1N=C(c2ccccc2)CC1(O)C(F)(F)F (stereo unspecified) | inactive

SMILES | outcome
CC1=NN(C(=O)c2csc(C(C)C)c2)C(O)(C(F)(F)F)C1 (stereo unspecified) | inactive
CC1=NN(C(=O)c2cc(C)nn2C)C(O)(C(F)(F)F)C1 (stereo unspecified) | inactive
CCOC(=O)C1=C(C)NC(=O)NC1c1ccc(-c2ccc(F)cc2)o1 (stereo unspecified) | inactive
COc1cccc(-c2nc(C=O)cs2)c1 | inactive
CCOC(=O)c1cc(-c2cccc([N+](=O)[O-])c2)on1 | inactive
CC(NC(=O)c1cccc(F)c1)C1CC2CCC1C2 (stereo unspecified) | inactive
COc1ccc(CNC(=O)COC(=O)C2CC3C=CC2C3)cc1 (stereo unspecified) | inactive
CCCCNC(=O)Nc1nnc(-c2ccc(Cl)cc2)o1 | inactive
O=C(CCN1CCC(c2cccs2)=N1)c1cccs1 | inactive
O=c1ccn(-c2ccccc2)[nH]1 | inactive
COC(=O)c1ccc(CO/N=C/c2ccc(OC)cc2)o1 | inactive
CCOC(=O)c1c(-c2ccc(C)o2)csc1NC(=O)CN1CCCCC1 | inactive
Cc1ccc(C(=O)COC(=O)CCc2ccc(S(=O)(=O)N3CCCCC3)cc2)cc1 | inactive
Cc1ccc(OCC(=O)N2CCCc3ccccc32)cc1 | inactive
COc1cc2c(cc1OC)CN(CCC(=O)c1ccc(Br)cc1)CC2 | inactive
COc1ccc(C(=O)CCNc2ccc(F)cc2)cc1 | inactive
CC(C)Oc1ccc(CNC(=O)Oc2ccccc2)cc1 | inactive
COc1ccc(C(O)CNc2ccc(C)cc2)cc1 (stereo unspecified) | inactive
COc1ccc(C(C)NC(=O)CCc2ccccc2)cc1 (stereo unspecified) | inactive
COc1ccc(OC(=O)C(C)N2C(=O)c3ccccc3C2=O)cc1 (stereo unspecified) | inactive
CN(C)Cc1ccccc1Sc1ccccc1Br | inactive
COC(=O)COc1ccc2c(-c3ccc(OC)cc3)cc(=O)oc2c1 | inactive
O=C(Nc1nccs1)c1ccccn1 | inactive
Cc1nc2ccc(OC(=O)c3ccccc3)cc2s1 | inactive
CCOc1ccc2nc(/N=C/c3nc(-c4ccccc4)oc3O)sc2c1 | inactive

SMILES | outcome
O=C(Nc1c(F)cc(F)cc1Br)c1cc(-c2ccccc2)on1 | inactive
O=C(NNc1nc2cc3c(cc2s1)OCCO3)c1ccccc1 | inactive
Cc1ccc(C)c(-c2csc(NC(=O)c3cnccn3)n2)c1 | inactive
CCOCC(=O)Nc1nc2ccc(C)cc2s1 | inactive
O=C(CCN1CCC(c2ccccc2)C1)c1ccccc1 (stereo unspecified) | inactive
O=C(CNC(=O)c1ccccc1F)OCc1csc(-c2ccccc2)n1 | inactive
O=C(NCc1ccc2c(c1)OCO2)c1ccc(Cl)s1 | inactive
C=CCc1ccc2oc(C(=O)OCC)cc(=O)c2c1O | inactive
CCc1ccc(C(C)NC(=O)C2CCCO2)cc1 (stereo unspecified) | inactive
CC1=CC(=O)NP(=O)(Oc2ccc3ccccc3c2)N1 (stereo unspecified) | inactive
Cc1nc2ccc(NC(=O)COc3cccc(F)c3)cc2s1 | inactive
O=C(NNc1nc2ccccc2s1)c1ccc(F)cc1 | inactive
COc1cc(/C=C2/C(=O)NN(c3cccc(C)c3)C2=O)ccc1OC(=O)c1ccco1 | inactive
COc1cc(NC(=O)C/C(C)=N/NC(=O)c2cccs2)c(OC)cc1Cl | inactive
Cc1cccc2nc(CSc3nc4cc([N+](=O)[O-])ccc4s3)cn12 | inactive
O=C(O)c1ccc(NCc2ccc(Br)cc2)cc1 | inactive
CCCOC(=O)c1cc(-c2ccc(C=O)o2)ccc1Cl | inactive
O=C(CN1CCOCC1)N/N=C/c1ccc(-c2ccc(Br)cc2)o1 | inactive
COC(=O)c1cc(-c2ccc(OC)cc2)on1 | inactive
CCOC(=O)Nc1cccc(OCC(=O)Nc2ccc(OC)cc2OC)c1 | inactive
CCOC(=O)c1c(-c2ccccc2)csc1NC(=O)CCN1CCOCC1 | inactive
CCOC(=O)c1sc(NC(=O)CCN2CCOCC2)c(C(=O)OCC)c1C | inactive
CCOC(=O)CNC(=O)N1c2ccccc2Sc2ccccc21 | inactive
COc1cc(/C=N/Nc2ccc(Cl)c(C(=O)O)c2)ccc1OC(=O)c1ccco1 | inactive
CC(C)CSc1nnc2c3ccccc3n(C)c2n1 | inactive

SMILES | outcome
Cc1ccc(/C(O)=C/c2nc3ccccc3oc2=O)cc1 | inactive
COc1ccc(C(=O)COC(=O)c2ccc(Cl)nc2)c(OC)c1 | inactive
O=C1CC(N2CCN(c3ccc(F)cc3)CC2)C(=O)N1Cc1ccccc1 (stereo unspecified) | inactive
O=C(NNc1c(F)c(F)cc(F)c1F)c1cc2ccccc2oc1=O | inactive
Nc1ccc2cc(Br)ccc2c1 | inactive
O=C(OCC(=O)N1CCCc2ccccc21)c1ccc(S(=O)(=O)C(F)F)cc1 | inactive
O=C(C1CCN(C2CC(=O)N(Cc3ccccc3)C2=O)CC1)N1CCCCCC1 (stereo unspecified) | inactive
Cc1cccc(OC(=O)c2ccc3nccnc3c2)c1 | inactive
CCOC(=O)C1(CC2CCCCO2)CCN(Cc2nccn2-c2ccc(OC)cc2)CC1 (stereo unspecified) | inactive
O=C(COc1ccc2ccccc2c1Br)N1CCCC1 | inactive
C=CC(=O)Oc1ccc(N2Cc3ccccc3C2=O)cc1 | inactive
CCOC(=O)Cn1nc(/C=C/c2ccccc2)ccc1=O | inactive
O=C1NC(Cc2c[nH]c3ccccc23)C(=O)N1CCOc1ccccc1 (stereo unspecified) | inactive
CC(C)c1nnc(NC(=O)c2cc3cc(Br)ccc3oc2=O)s1 | inactive
CC(C)c1nnc(NC(=O)c2sc3ccccc3c2Cl)s1 | inactive
O=C(N/N=C/C=C/c1ccccc1)c1cccs1 | inactive
N/C(=N\OC(=O)c1cccs1)c1ccccc1 | inactive
CCOC(=O)c1c(C)[nH]c(C)c1C(=O)COC(=O)c1ccc([N+](=O)[O-])s1 | inactive
O=C(OCC(=O)c1c[nH]c2ccccc12)c1ccc([N+](=O)[O-])s1 | inactive
COC(=O)C1=C(N)OC2=C(C(=O)CC(C)(C)C2)C1c1cccnc1 (stereo unspecified) | inactive
CC1(C)CC(=O)C2=C(C1)OC(N)=C([N+](=O)[O-])C2c1ccc(C#N)s1 (stereo unspecified) | inactive
